Among the data in PubChem BioAssay AID2284072 (EPA ToxCast) are AC50 values, retold here.

Activity calls are given as the source filed them. Rule for the calls: active = hit-call score of the fitted dose curve at least 0.9, where 1 is the maximum; inactive = score below 0.9.

Chain of human CK2 (alpha1/alpha2/beta) Other Protein Kinase, CSNK2A1 (gene 1457) (P68400 whole entry, looked up): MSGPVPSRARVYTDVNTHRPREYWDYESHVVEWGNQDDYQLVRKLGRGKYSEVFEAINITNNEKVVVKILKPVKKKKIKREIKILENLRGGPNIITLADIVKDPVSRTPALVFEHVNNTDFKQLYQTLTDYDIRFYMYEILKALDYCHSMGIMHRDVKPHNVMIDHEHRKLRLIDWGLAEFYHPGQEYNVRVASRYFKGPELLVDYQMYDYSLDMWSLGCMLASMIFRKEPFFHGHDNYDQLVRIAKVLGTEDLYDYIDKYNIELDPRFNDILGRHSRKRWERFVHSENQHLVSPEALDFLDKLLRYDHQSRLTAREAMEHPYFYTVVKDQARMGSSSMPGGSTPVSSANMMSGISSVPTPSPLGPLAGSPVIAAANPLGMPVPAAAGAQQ

This test addresses human CK2 (alpha1/alpha2/beta) Other Protein Kinase, CSNK2A1 (gene 1457) (UniProt P68400). Kind of test: ERF_TW_ENZ_hCSNK2A1: Eurofins (ERF) Enzymatic Radiometric [10 uM ATP] Assay for human CK2 (alpha1/alpha2/beta) Other Protein Kinase. On the procedure:
ERF_TW_ENZ_hCSNK2A1 is a biochemical, single-readout assay that uses extracted gene-proteins in a cell-free assay. Measurements were taken 0.5 hour after chemical dosing in a 96-well plate. See CK2 (alpha1/alpha2/beta) Human Other Protein Kinase Enzymatic Radiometric Assay [10 uM ATP], Panlabs.ERF_TW_ENZ_hCSNK2A1 is an assay component calculated from the ERF_TW_ENZ_hCSNK2A1 assay. It is designed to measure enzyme activity using a type of enzyme reporter as detected by scintillation counting with radiometry technology.Data from the assay component ERF_TW_ENZ_hCSNK2A1 was analyzed at the assay endpoint, ERF_TW_ENZ_hCSNK2A1, in the positive analysis fitting direction relative to DMSO as the negative control and baseline of activity. Using a type of enzyme reporter, loss-of-signal activity can be used to understand changes in enzymatic activity as they relate to gene CSNK2A1. To generalize the intended target to other relatable targets, this assay endpoint is annotated to the kinase intended target family, where the subfamily is serine/threonine kinase.
CK2a1(h) is incubated with 20mM HEPES pH7.4, 0.15M NaCl, 0.1mM EDTA, 5mM DTT, 0.1% Triton X-100, 165 uM […], 10 mM MgAcetate and [gamma-33P-ATP] (specific activity and concentration as required). The reaction is 17 initiated by the addition of the Mg/ATP mix. […]
`O=C(/C=C/c1ccc(O)cc1)CC(=O)/C=C/c1ccc(O)cc1`: the AC50 was 2.25 µM (active).
